Hits are enriched below; roughly 3.2% of the tested compounds scored in any of these assays.
Tau fibril FP: tau fibrillization inhibition (FP); K18 P301L tau heparin fibrillization, Alexa594 FP, 6 h; Potency, µM (titrated, usually from 57.7 µM), hits mostly inhibitors; actives 0.39% (n = 280,000); also: nearly all actives have a fitted effect of over 55% in size
Target sequence (P10636 561-689 P618L limits assumed): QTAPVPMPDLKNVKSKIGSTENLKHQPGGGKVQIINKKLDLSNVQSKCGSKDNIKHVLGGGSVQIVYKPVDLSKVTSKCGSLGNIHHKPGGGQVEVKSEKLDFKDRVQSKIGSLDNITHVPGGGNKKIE
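Steps: dispense K18 P301L tau (15 uM plus 0.24 uM Alexa 594 tracer, final) in pH 7 sodium acetate; add compound; add heparin (20 uM final); incubate 6 hr, 37 C; add ThT (30 uM final); after 1 hr ambient, read FP.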
Tau ThT inhib: tau fibrillization inhibition (ThT binding) | recombinant tau K18 P301L, heparin-induced fibrillization, ThT fluorescence | Potency, µM (highest dose often 57.4 µM), usual class: inhibitors | actives 2.1% (n = 270,000); also: nearly all actives have a fitted effect of over 55% in size
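ThT emission at 510 nm, taken 1 hr after adding 30 uM dye, quantifies aggregates formed when 20 uM heparin acts on human tau K18 P301L for 6 hr at 37 C.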
TR SRC2 fluor cs: Texas Red fluorescence interference in TRb-SRC2 counter-screen. TRb/SRC2 Texas Red total fluorescence interference. Potency, µM (series often up to 106 µM). actives 0.29% (n = 280,000). AID 1479; active = well fitted curve in either direction with a large enough effect; inconclusive = small, poorly fitted or top-dose-only effect
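Human TRβ ligand-binding domain (0.6 uM) and Texas Red SRC2 peptide (20 nM) in Tris buffer with 1 uM T3 and 5% DMSO were incubated with pinned compound for 5 hr at ambient temperature. Total fluorescence was computed as S + 2P (555/632 nm).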
GoLoco inh red: blocks human Gai1 binding to RGS12 GoLoco peptide, red readout; actives 0.44% (n = 230,000); P63096; Potency, µM (top dose mostly 61.6 µM), hits mostly inhibitors; Gai1:RGS12 GoLoco peptide FP, rhodamine, 10 min; active = well fitted inhibition curve with a large enough effect, not every such curve was filed as active; inactive = no such curve, though single readings can be large or run the other way; also: nearly all actives have a fitted effect of over 30% in size
Target sequence (P63096 whole entry, looked up): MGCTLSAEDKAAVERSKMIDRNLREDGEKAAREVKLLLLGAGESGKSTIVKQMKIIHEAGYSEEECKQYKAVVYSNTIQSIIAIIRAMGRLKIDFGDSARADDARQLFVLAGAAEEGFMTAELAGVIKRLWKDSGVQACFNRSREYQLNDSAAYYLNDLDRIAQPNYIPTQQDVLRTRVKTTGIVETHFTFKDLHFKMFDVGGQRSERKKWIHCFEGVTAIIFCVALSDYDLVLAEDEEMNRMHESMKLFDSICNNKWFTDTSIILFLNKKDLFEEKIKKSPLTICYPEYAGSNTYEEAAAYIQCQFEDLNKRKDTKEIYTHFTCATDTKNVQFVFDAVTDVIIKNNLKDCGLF
TRb SRC2 PPI: TRbeta-SRC2 interaction inhibition; P10828; TRbeta-SRC2 peptide binding, fluorescence polarization; receptor liganded with 1 µM T3; Potency, µM (top dose mostly 106 µM), actives largely listed as inhibitors; actives 0.065% (n = 280,000); also: nearly all actives have a fitted effect of over 50% in size
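Human TRb ligand-binding domain (0.6 uM) is mixed with 20 nM Texas Red SRC2 peptide and 1 uM T3; after compound addition and 5 hr at ambient temperature, polarization is measured and normalized to unbound and bound controls.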
Tau fluor counter: counter-screen for tau fibril formation inhibitors; tau K18 P301L (four-repeat tau fragment) Alexa594 fluorescence, heparin fibrillization; Potency, µM (top dose mostly 57.7 µM); actives 0.93% (n = 280,000); AID 1463; also: nearly all actives have a fitted effect of over 55% in size
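Human K18 P301L tau (15 uM unlabeled plus 0.24 uM Alexa 594-labeled, final) in 100 mM sodium acetate pH 7 was mixed with compound and 20 uM heparin and incubated 6 hr at 37 C.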
Numbers stand for hits; i = inactive; ? = inconclusive; nt = not tested or not shown; ! = a repeat was not active; [ ] = another dose, or the depositor's remark. Unless noted, calls follow the shape of the dose curve; as a rule, active = well fitted curve in the direction sought with a large enough effect; inconclusive = small, poorly fitted or top-dose-only effect, or another doubt; inactive = no such curve, though single readings can be large; an effect the other way counts as inactive or inconclusive.

SMILES	Tau fibril FP	Tau ThT inhib	TR SRC2 fluor cs	GoLoco inh red	TRb SRC2 PPI	Tau fluor counter
CCN1c2ccccc2-c2nc(SCC(=O)Nc3cc(F)ccc3F)ncc2S1(=O)=O	?	i	i	nt	i	?
N#C/C(=C\c1ccc(O)c(O)c1)C(=O)c1ccc(O)c(O)c1	i	?	i	i	i	i
Oc1cccc2c(NC(=S)Nc3ccc(SC(F)F)cc3)cccc12	?	10µM	i	i	i	11.2µM[quencher]
CC1(C)CC(N2CCCCC2)=CC(=[N+]2CCCCC2)C1	i	i	i	2.51µM	i	i
C[n+]1c(/C=C/c2ccc3c(c2)OCO3)ccc2ccccc21	i	?	i	i	i	i
COc1cccc(N=Nc2c(N)[nH]n3c(=O)cc(-c4ccccc4)nc23)c1	i	3.98µM	i	i	i	?
CCCSCCCNC(=O)C1CCN(C(=O)c2cc3sccc3n2C)CC1	i	i	32µM[quencher]	nt	i	i
Cc1cccc(C(=O)NCC(c2cccs2)S(=O)(=O)c2cccs2)c1 (stereo not drawn)	i	i	i	nt	i	i
CC1OC(OCC2OC(Oc3cc(O)c4c(c3)OC(c3ccc(O)cc3)CC4=O)C(O)C(O)C2O)C(O)C(O)C1O (stereo not drawn)	nt	nt	i	nt	i	nt
Cn1c(=O)c(Nc2ccc(O)cc2)c2c3c(cccc31)C(=O)c1ccccc1-2	?	7.9µM	i	i	i	14µM[quencher]
Cn1c(O)c(/C=C2\C=Nc3ccccc32)sc1=Nc1ccc(C(=O)O)cc1	i	nt	i	i	i	i
Cc1ccc(C2CC(=O)Oc3cc(C)c(Cl)c(C)c32)cc1 (stereo not drawn)	i	?	i	i	i	i
[O-]/C(=C(\C(=S)Nc1cccc2ccccc12)[n+]1ccccc1)c1ccc2c(c1)OCCO2	?	12.6µM	i	i	?	?
CCOc1cc(/C=N\NC(=O)c2ccc(NC(=O)C(C)(C)C)cc2)ccc1OC(=O)c1ccc(OC)cc1	i	i	i	i	i	i
CCOC(=O)/C(C#N)=C1/C=CN(Cc2ccccc2)C=N1	i	i	i	i	i	i
CNc1ccc(-c2nc3ccccc3s2)cc1	nt	nt	i	nt	i	nt
COc1ccccc1NS(=O)(=O)c1cc(NC(=S)Nc2cc(C)cc(C)c2)ccc1Cl	?	i	?	i	i	32µM[quencher]
COc1cc(C2Nc3ccccc3-c3nnc(SCc4ccc(C)cc4)nc3O2)cc(OC)c1O (stereo not drawn)	i	?	i	nt	i	i
CN1CCN(NS(=O)(=O)c2ccc(Cl)s2)CC1	?	18µM	i	i	i	i
CC[C@H](C)[C@H](NC(=O)[C@@H](NC(=O)[C@@H](NC(=O)[C@H](CCC(=O)O)NC(=O)[C@H](CCC(=O)O)NC(=O)[C@H](CCC(=O)O)NC(=O)[C@H](C)NC(=O)[C@@H](N)CC(C)C)C(C)C)C(C)C)C(=O)N[C@@H](CCCNC(=N)N)C(=O)N[C@@H](CO)C(=O)N[C@@H](C)C(=O)N[C@@H](CC(N)=O)C(=O)N[C@@H](Cc1ccccc1)C(=O)N[C@H](C(=O)N[C@@H](CC(=O)O)C(=O)N[C@@H](CC(N)=O)C(=O)O)[C@@H](C)O	nt	nt	i	nt	i	nt
CCc1ccccc1NC(=O)N1CCc2ccccc21	i	?	i	i	i	i
Nc1ncnc2c1c(I)cn2C1OC(CO)C(O)C1O (stereo not drawn)	i	i	i	25.1µM!	i	i
C/C(=C\C(=O)c1cccnc1)Nc1ccc(O)cc1	i	?	i	i	14µM	i
CC(C)CO/N=C1/C[C@@H](O)[C@@H](O)[C@@H]2[C@@H]3C(=O)N(c4cccc(Oc5ccccc5)c4)C(=O)[C@H]3CC[C@@H]12	i[11.6 µM]	i[11.5 µM]	i[11.2 µM]	nt	i[11.2 µM]	i[11.6 µM]
Cc1ccc(NC(c2nnc(-c3ccccc3)o2)c2ccccc2F)c([N+](=O)[O-])c1 (stereo not drawn)	i	?	251µM[quencher]	nt	i	i
SMILES	Tau fibril FP	Tau ThT inhib	TR SRC2 fluor cs	GoLoco inh red	TRb SRC2 PPI	Tau fluor counter
Nc1nc(Nc2ccccc2F)sc1C(=O)c1ccc(Cl)cc1	i	25µM	i	nt	i	16µM[quencher]
O=C1Nc2ccccc2/C1=N\N=C\C1=C(N2CCOCC2)C(=C\c2ccccc2)/CC1	?	7.1µM	i	i	i	?
C[C@H]1[C@H](C)CC[C@]2(C(=O)O)CC[C@]3(C)C(=CC[C@H]4[C@]3(C)C[C@@H](O)C3[C@](C)(CO)[C@H](O)[C@@H](O)C[C@]34C)[C@H]12 (stereo partly drawn)	nt	nt	nt	i[14.2 µM]	nt	nt
C=C1c2cccc(O)c2C(O)=C2C(=O)[C@]3(O)C(O)=C(C(N)=O)C(=O)C(N(C)C)C3C(O)C12 (stereo partly drawn)	i	?	39.8µM[quencher]	i	i	i
NC(=O)C1(NC(=O)[C@@H]2CC3(CC(c4cccc(NC(=O)c5cc([N+](=O)[O-])cc([N+](=O)[O-])c5)c4)=NO3)CN2C(=O)c2ccccc2)CC1 (stereo partly drawn)	?	i	i	i	i	25.1µM[quencher]
[O-]/[N+](=C\c1ccncc1)c1ccc(Br)cc1	?	31.6µM	i	i	i	i
COC(=O)c1ccccc1NC(=O)Cn1c(=O)n(CCCCC(=O)NCc2ccc3c(c2)OCO3)c(=O)c2ccccc21	i	i	i	nt	i	i
Cc1ccc(NCN2C(=O)C3C4C=CC(C4)C3C2=O)cc1 (stereo not drawn)	i	i	i	i	i	i
CCCCCCCCCCCCCCC/C=C/[C@@H](O)[C@H](NC(=O)CCCCCCCCCCCCC)OC (tested in a mixture with another compound)	i	i	i	i	i	i
COC(=O)c1ccc(N)c(N=CC2=C(O)CC(C)(C)CC2=O)c1	i	i	i	i	i	i
COc1ccc(OC)c(NC(=O)c2cnc(Nc3ccc(C)c(Cl)c3)c3ccccc23)c1	?	i	i	nt	i	?
Nc1ccc2c(c1)-c1ccccc1S(=O)(=O)N2	?	?	i	2µM	i	?
COc1cc(NS(=O)(=O)c2ccc(C)cc2)c2ncccc2c1	i	i	i	i	i	?

Screening data from PubChem.
